Measured values as given in PubChem BioAssay.
Calls of active or inactive are those of the source.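 Rule for the calls, unless noted: active = fluorescence slope higher than the sample average by over 3 SD (cut at about -0.22 in these data, passing the limit was not always enough); inactive = the rest.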

Tests used:
[1] = inhibitors of TNFa-induced NFkB p65 translocation, primary screen, imaging, HUVEC, MLSMR starter and 10KST1 sets (AID 438;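 active = inhibition above 20% together with a positive visual image hit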;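 note: compound added about 3h40 before a 20 min TNFalpha stimulation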;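 for inhibition: signal is the nuclear over cytoplasmic p65 intensity ratio per well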); conditions: HUVEC TNFa-induced p65 nuclear translocation; cell count: measured here: nuclei count (cytotoxicity indicator), at 2.08 µM; inhibition: at 2 µM, stronger effect = higher value, 0% TNFa-plus-vehicle, 100% no-TNFa wells
[2] = reduction of polyQ htt aggregates in cells – imaging, exon1htt(103Q)mCFP cells, high-content imaging, primary screen (AID 483;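 active = visual image review flags a hit and inhibition of aggregation exceeds 20%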;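 note: compound exposure lasted 3 days before fixation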;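 for nuclei count: percent of the per-plate median nuclei count of sample wells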); conditions: exon1htt(103Q)mCFP cell line, aggregate imaging, at 2 µM; inhibition of aggregation: stronger effect = higher value; nuclei count: measured here: cell count, toxicity
[3] = endothelial E-selectin expression blockers – imaging, HUVEC, immunofluorescence, MLSMR starter and 10KST1 sets, primary screen (AID 487;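 active = visually confirmed hit in the image check and inhibition above 20%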;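 for inhibition: signal is fraction of cell area covered by stained E-selectin grains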;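 for nuclei count: 100% = median nuclei count of all wells on the same plate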); conditions: HUVEC TNFalpha-induced E-selectin immunofluorescence imaging, at 2 µM; inhibition: stronger effect = higher value; nuclei count: measured here: cell number, toxicity
[4] = target: Voltage-gated potassium channel subunit beta-2 (Rattus norvegicus) (UniProt P62483); assay: inhibitors of rat Kvbeta2 reductase activity – biochemical, NADPH fluorescence, primary screen (AID 622); conditions: recombinant KvBeta, 4-cyanobenzaldehyde reduction, at 10 µM, stronger effect = higher value;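 note: slope of raw intensity against log time taken from 70 to 1610 s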
Sequence of Voltage-gated potassium channel subunit beta-2 (Rattus norvegicus) (P62483 whole entry, looked up): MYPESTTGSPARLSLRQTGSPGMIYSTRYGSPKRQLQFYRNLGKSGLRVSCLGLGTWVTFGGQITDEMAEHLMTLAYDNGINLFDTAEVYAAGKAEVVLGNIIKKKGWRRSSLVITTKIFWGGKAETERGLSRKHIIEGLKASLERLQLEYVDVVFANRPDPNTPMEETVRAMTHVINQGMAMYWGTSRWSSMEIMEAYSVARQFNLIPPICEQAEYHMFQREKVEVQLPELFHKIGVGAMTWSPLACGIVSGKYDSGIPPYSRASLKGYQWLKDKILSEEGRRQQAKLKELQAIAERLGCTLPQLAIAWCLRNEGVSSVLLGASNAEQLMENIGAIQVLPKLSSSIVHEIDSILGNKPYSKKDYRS

[5] = target: Voltage-gated potassium channel subunit beta-2 (Rattus norvegicus) (UniProt P62483); assay: enhancers of rat Kvbeta2 NADPH turnover – biochemical, NADPH fluorescence, primary screen (AID 623;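 active = NADPH fluorescence slope more negative than the mean of all samples by about 3 SD, 99.7% confidence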;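 note: fluorescence intensity change per second fitted from 20 to 320 s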); conditions: Recombinant KvBeta, NADPH fluorescence decrease slope, 10 min; at 10 µM; stronger effect = lower value
[6] = target: Alpha-2C adrenergic receptor (Homo sapiens) (UniProt P18825); assay: compounds altering alpha2C-coupled GIRK flux – cell-based, HEK293 alpha2C/GIRK1/2, thallium flux, primary screen (AID 624;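 active = fluorescence slope after compound addition differing from the mean of all screened samples at 99.7% confidence, in either direction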;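 note: slope of fluorescence ratio to pre-addition baseline per second over 15 to 24 s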); conditions: thallium flux BTC fluorescence, at 10 µM, actives lie on both sides
Sequence of Alpha-2C adrenergic receptor (Homo sapiens) (P18825 whole entry, looked up): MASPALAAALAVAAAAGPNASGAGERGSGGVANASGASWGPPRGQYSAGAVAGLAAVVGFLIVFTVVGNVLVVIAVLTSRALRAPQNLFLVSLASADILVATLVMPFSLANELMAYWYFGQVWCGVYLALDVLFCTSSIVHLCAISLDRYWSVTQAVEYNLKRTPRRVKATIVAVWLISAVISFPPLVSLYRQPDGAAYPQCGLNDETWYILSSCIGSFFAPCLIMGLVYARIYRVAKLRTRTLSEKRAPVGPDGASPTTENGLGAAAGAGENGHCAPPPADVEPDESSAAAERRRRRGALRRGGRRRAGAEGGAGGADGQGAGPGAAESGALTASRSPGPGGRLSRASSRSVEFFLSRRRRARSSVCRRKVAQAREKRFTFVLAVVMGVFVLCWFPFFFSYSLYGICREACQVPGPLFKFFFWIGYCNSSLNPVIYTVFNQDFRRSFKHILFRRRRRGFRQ

[7] = blockers of RIG-like receptor reporter activation – cell-based, Sendai virus stimulus, luciferase, 10K MLSCN set, TLR/RLR signaling modifier project, primary screen (AID 602276;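 active = inhibition at or above 50% at 10 µM; inactive = inhibition below 50%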;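 note: firefly luciferase from ISG56 promoter only with Renilla not read in this screen; 0% = Sendai virus plus DMSO and 100% = medium plus DMSO without virus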); conditions: HEK293 RL24 IRF3 luciferase reporter, at 10 µM, stronger effect = higher value
[8] = TLR3 IRF3 reporter activation blockers – cell-based, poly I:C stimulus, luciferase, 10K MLSCN set, primary screen (AID 602277;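 active = inhibition of the reporter signal at or above 50%; inactive = inhibition below 50%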); conditions: HEK293-TLR3 RL24 IRF3 luciferase reporter, at 10 µM, stronger effect = higher value

Row | SMILES | cell count [1] | inhibition [1] | inhibition of aggregation [2] | nuclei count [2] | inhibition [3] | nuclei count [3] | fluorescence slope [4] | NADPH fluorescence slope [5] | slope [6] | inhibition [7] | inhibition [8]
1 | COc1ccc(Br)cc1S(=O)(=O)N1CC(C)OC(C)C1 (centres undefined) | 359 | 2.8% (inactive) | -12.3% (inactive) | 94% | -42.7% (inactive) | 104% | -0.429 (inactive) | 3.8e-05 (inactive) | 0.0065 (inactive) | -2.27% (inactive) | 9.82% (inactive)
2 | CCOC(=O)C1CCN(C(=O)c2ccc(Cl)c(Cl)c2)CC1 | 322 | 4.4% (inactive) | 7.9% (inactive) | 83.5% | -64.6% (inactive) | 110% | -0.522 (inactive) | 1.1e-05 (inactive) | 0.00596 (inactive) | -22.5% (inactive) | -5.49% (inactive)
3 | CCc1nnc(SCC(=O)NC2CCCCC2)nc1CC | 774 | -14.3% (inactive) | 11.4% (inactive) | 105% | -62.4% (inactive) | 103% | -0.536 (inactive) | 2e-06 (inactive) | 0.00672 (inactive) | -5.14% (inactive) | 5.98% (inactive)
4 | CCCCC(NS(=O)(=O)c1ccc(OC)cc1)C(=O)O (centres undefined) | 386 | 8.8% (inactive) | -16.5% (inactive) | 108% | -31.9% (inactive) | 118% | -0.448 (inactive) | -4e-05 (inactive) | 0.0033 (inactive) | 7.54% (inactive) | 39% (inactive)
5 | Cc1ccc2nc(NC(=O)CN(C)S(=O)(=O)c3cccc4nsnc34)sc2c1 | 379 | -5.3% (inactive) | -0.2% (inactive) | 113% | -38.2% (inactive) | 101% | -0.41 (inactive) | -4.4e-05 (inactive) | 0.00524 (inactive) | 32.6% (inactive) | 25% (inactive)
6 | O=C(CSc1nnc(-c2ccccc2)o1)N1CCN(c2ccccc2)CC1 | 220 | 12.5% (inactive) | -9.2% (inactive) | 88.7% | -98.1% (inactive) | 105% | -0.406 (inactive) | -3.6e-05 (inactive) | 0.0062 (inactive) | 5.38% (inactive) | 2.42% (inactive)
7 | CC(C)(C)Nc1nc(NC(C)(C)C)nc(-n2ccnc2)n1 | 194 | -0.8% (inactive) | -0.1% (inactive) | 81.5% | 2.8% (inactive) | 91.6% | -0.443 (inactive) | 1.8e-05 (inactive) | 0.00537 (inactive) | 14.6% (inactive) | 29% (inactive)
8 | N#Cc1ccccc1Cn1c(=O)n(Cc2ccc(C(=O)NCc3ccco3)cc2)c(=O)c2sccc21 | 865 | -0.6% (inactive) | 9.3% (inactive) | 120% | -55.6% (inactive) | 115% | -0.577 (inactive) | -4.1e-05 (inactive) | 0.00686 (inactive) | 11.4% (inactive) | 17.2% (inactive)
9 | CC(=O)N1CCN(C(=O)COc2ccc(Br)cc2)CC1 | 518 | -6.3% (inactive) | -1.5% (inactive) | 93.7% | -21.9% (inactive) | 139% | -0.592 (inactive) | -5.6e-05 (inactive) | 0.00597 (inactive) | 5.88% (inactive) | 13.4% (inactive)
10 | O=S1(=O)CC(N2CCOCC2)c2ccccc21 (centres undefined) | 644 | -0.2% (inactive) | 8.1% (inactive) | 95.1% | -26.3% (inactive) | 112% | -0.52 (inactive) | -1.6e-05 (inactive) | 0.00437 (inactive) | 7.8% (inactive) | 12.8% (inactive)
11 | COc1ccccc1N1CCN(C(=O)c2ccc(S(=O)(=O)N3CCCCCC3)cc2)CC1 | 604 | -13% (inactive) | -9.1% (inactive) | 89.6% | -59.2% (inactive) | 89.3% | -0.606 (inactive) | -2.1e-05 (inactive) | 0.0031 (inactive) | -1.31% (inactive) | -1.9% (inactive)
12 | Nc1ccc(C(=O)OCCCc2nc3ccccc3[nH]2)cc1 | 366 | -2.2% (inactive) | 10.5% (inactive) | 95.7% | 9% (inactive) | 92.5% | -0.589 (inactive) | -5.8e-05 (inactive) | 0.00614 (inactive) | -17.1% (inactive) | -17.7% (inactive)
13 | O=C(CSc1nnc(Cc2cc(=O)[nH]c(=O)[nH]2)n1-c1ccccc1)NCC1CCCO1 (centres undefined) | 398 | 1.1% (inactive) | -3.9% (inactive) | 110% | 5.7% (inactive) | 102% | -0.373 (inactive) | 3.5e-05 (inactive) | 0.00598 (inactive) | 10.3% (inactive) | 21.2% (inactive)
14 | CC(C)(C)OC(=O)N1CC=C2C(C#N)=C(N)C(C#N)(C#N)C(c3cccs3)C2C1 (centres undefined) | 828 | 2.4% (inactive) | 16.5% (inactive) | 102% | -132% (inactive) | 106% | -0.476 (inactive) | -2.5e-05 (inactive) | 0.00419 (inactive) | 13.2% (inactive) | 8.03% (inactive)
